Measurements from PubChem BioAssay (NCATS).
Records with an inconclusive call do not appear. Entries that show only a call come without a potency. Unmarked numbers belong to inactive results. Active and inactive are the calls of the source. The call rests on the fitted dose curve; in most records, active means well fitted inhibition curve with a large enough effect; inconclusive means small, poorly fitted or top-dose-only effect; inactive means flat fitted curve, though single readings scatter.

Assays:
[1] = qHTS profiling for inhibitors of Plasmodium falciparum proliferation (AID 504749); further: nearly all actives have a fitted effect of over 60% in size; details: P. falciparum in erythrocytes, SYBR Green DNA, 72 h
Method in brief: (§1)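 SYBR Green fluorescence (ex 485 nm, em 535 nm) reports parasite DNA after 72 h compound exposure of infected red cells at 0.3% parasitemia, 2.5% hematocrit; signal normalized to 0.29 uM artemisinin and vehicle wells.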

3D7 = assay: as above; details: P. falciparum in erythrocytes, SYBR Green DNA, 72 h; series mostly up to 28.7 µM
Method in brief: as §1

7G8 = assay: as above; details: P. falciparum in erythrocytes, SYBR Green DNA, 72 h; series mostly up to 28.7 µM
Method in brief: as §1

AA1029 = assay: as above; details: P. falciparum in erythrocytes, SYBR Green DNA, 72 h; series mostly up to 28.7 µM
Method in brief: as §1

AS120 = assay: as above; details: P. falciparum in erythrocytes, SYBR Green DNA, 72 h; series mostly up to 28.7 µM
Method in brief: as §1

ATS189 = assay: as above; details: P. falciparum in erythrocytes, SYBR Green DNA, 72 h; series mostly up to 28.7 µM
Method in brief: as §1

ATS95 = assay: as above; details: P. falciparum in erythrocytes, SYBR Green DNA, 72 h; series mostly up to 28.7 µM
Method in brief: as §1

C2A = assay: as above; details: P. falciparum in erythrocytes, SYBR Green DNA, 72 h; series mostly up to 28.7 µM
Method in brief: as §1

CP185 = assay: as above; details: P. falciparum in erythrocytes, SYBR Green DNA, 72 h; series mostly up to 28.7 µM
Method in brief: as §1

CP191 = assay: as above; details: P. falciparum in erythrocytes, SYBR Green DNA, 72 h; series mostly up to 28.7 µM
Method in brief: as §1

CP192 = assay: as above; details: P. falciparum in erythrocytes, SYBR Green DNA, 72 h; series mostly up to 28.7 µM
Method in brief: as §1

CP194 = assay: as above; details: P. falciparum in erythrocytes, SYBR Green DNA, 72 h; series mostly up to 28.7 µM
Method in brief: as §1

CP201 = assay: as above; details: P. falciparum in erythrocytes, SYBR Green DNA, 72 h; series mostly up to 28.7 µM
Method in brief: as §1

CP203 = assay: as above; details: P. falciparum in erythrocytes, SYBR Green DNA, 72 h; series mostly up to 28.7 µM
Method in brief: as §1

CP211 = assay: as above; details: P. falciparum in erythrocytes, SYBR Green DNA, 72 h; series mostly up to 28.7 µM
Method in brief: as §1

CP215 = assay: as above; details: P. falciparum in erythrocytes, SYBR Green DNA, 72 h; series mostly up to 28.7 µM
Method in brief: as §1

CP217 = assay: as above; details: P. falciparum in erythrocytes, SYBR Green DNA, 72 h; series mostly up to 28.7 µM
Method in brief: as §1

CP237 = assay: as above; details: P. falciparum in erythrocytes, SYBR Green DNA, 72 h; series mostly up to 28.7 µM
Method in brief: as §1

CP238 = assay: as above; details: P. falciparum in erythrocytes, SYBR Green DNA, 72 h; series mostly up to 28.7 µM
Method in brief: as §1

[2] = at 28.7 µM (top of the series), parasite line A
[3] = at 28.7 µM (top of the series), parasite line B
[4] = at 12.8 µM (top of the series), parasite line A
[5] = at 12.8 µM (top of the series), parasite line B
Potency means the concentration at half of the fitted maximal effect.

## CCOc1cc(OCC)c(C(=O)CCC(=O)O)cc1OCC
[1]; [2]
  activity, negative = inhibition: 5.68%
[1]; [3]
  activity, negative = inhibition: 1.04%
3D7
  Potency: inactive
7G8
  Potency: inactive
AA1029
  Potency: inactive
AS120
  Potency: inactive
ATS189
  Potency: inactive
ATS95
  Potency: inactive
C2A
  Potency: inactive
CP185
  Potency: inactive
CP191
  Potency: inactive
CP192
  Potency: inactive
CP194
  Potency: inactive
CP201
  Potency: inactive
CP203
  Potency: inactive
CP211
  Potency: inactive
CP215
  Potency: inactive
CP217
  Potency: inactive
CP237
  Potency: inactive
CP238
  Potency: inactive

## CC(C)CCCC(C)N (stereo not given)
[1]; [2]
  activity, negative = inhibition: 13%
[1]; [3]
  activity, negative = inhibition: -1.67%
3D7
  Potency: inactive
7G8
  Potency: inactive
AA1029
  Potency: inactive
AS120
  Potency: inactive
ATS189
  Potency: inactive
ATS95
  Potency: inactive
C2A
  Potency: inactive
CP185
  Potency: inactive
CP191
  Potency: inactive
CP192
  Potency: inactive
CP194
  Potency: inactive
CP201
  Potency: inactive
CP203
  Potency: inactive
CP211
  Potency: inactive
CP215
  Potency: inactive
CP217
  Potency: inactive
CP237
  Potency: inactive
CP238
  Potency: inactive

## CC1(COc2ccc(CC3SC(=O)NC3=O)cc2)CCCCC1 (stereo not given)
[1]; [2]
  activity, negative = inhibition: 11%
[1]; [3]
  activity, negative = inhibition: -0.436%
3D7
  Potency: inactive
7G8
  Potency: inactive
AA1029
  Potency: inactive
AS120
  Potency: inactive
ATS189
  Potency: inactive
ATS95
  Potency: inactive
C2A
  Potency: inactive
CP185
  Potency: inactive
CP191
  Potency: inactive
CP192
  Potency: inactive
CP194
  Potency: inactive
CP201
  Potency: inactive
CP203
  Potency: inactive
CP211
  Potency: inactive
CP215
  Potency: inactive
CP217
  Potency: inactive
CP237
  Potency: inactive
CP238
  Potency: inactive

## Cc1ccccc1OCC(O)CO (stereo not given)
[1]; [2]
  activity, negative = inhibition: 13.7%
[1]; [3]
  activity, negative = inhibition: 2.74%
3D7
  Potency: inactive
7G8
  Potency: inactive
AA1029
  Potency: inactive
AS120
  Potency: inactive
ATS189
  Potency: inactive
ATS95
  Potency: inactive
C2A
  Potency: inactive
CP185
  Potency: inactive
CP191
  Potency: inactive
CP192
  Potency: inactive
CP194
  Potency: inactive
CP201
  Potency: inactive
CP203
  Potency: inactive
CP211
  Potency: inactive
CP215
  Potency: inactive
CP217
  Potency: inactive
CP237
  Potency: inactive
CP238
  Potency: inactive

## OC[C@H]1O[C@@H]2O[C@H]3[C@H](O)[C@@H](O)[C@@H](O[C@H]4[C@H](O)[C@@H](O)[C@@H](O[C@H]5[C@H](O)[C@@H](O)[C@@H](O[C@H]6[C@H](O)[C@@H](O)[C@@H](O[C@H]7[C@H](O)[C@@H](O)[C@@H](O[C@H]8[C@H](O)[C@@H](O)[C@@H](O[C@H]1[C@H](O)[C@H]2O)O[C@@H]8CO)O[C@@H]7CO)O[C@@H]6CO)O[C@@H]5CO)O[C@@H]4CO)O[C@@H]3CO
[1]; [2]
  activity, negative = inhibition: 8.7%
[1]; [3]
  activity, negative = inhibition: 8.53%
3D7
  Potency: inactive
7G8
  Potency: inactive
AA1029
  Potency: inactive
AS120
  Potency: inactive
ATS189
  Potency: inactive
ATS95
  Potency: inactive
C2A
  Potency: inactive
CP185
  Potency: inactive
CP191
  Potency: inactive
CP192
  Potency: inactive
CP194
  Potency: inactive
CP201
  Potency: inactive
CP203
  Potency: inactive
CP211
  Potency: inactive
CP215
  Potency: inactive
CP217
  Potency: inactive
CP237
  Potency: inactive
CP238
  Potency: inactive

## c1ccc(CC2=NCCN2)cc1
[1]; [4]
  activity, negative = inhibition: -1.06%
[1]; [5]
  activity, negative = inhibition: -2.59%
3D7
  Potency: inactive
7G8
  Potency: inactive
AA1029
  Potency: inactive
AS120
  Potency: inactive
ATS189
  Potency: inactive
ATS95
  Potency: inactive
C2A
  Potency: inactive
CP185
  Potency: inactive
CP191
  Potency: inactive
CP192
  Potency: inactive
CP194
  Potency: inactive
CP201
  Potency: inactive
CP203
  Potency: inactive
CP211
  Potency: inactive
CP215
  Potency: inactive
CP217
  Potency: inactive
CP237
  Potency: inactive
CP238
  Potency: inactive

## CCN(CC)CCNC(=O)COc1ccc(OC)cc1
[1]; [2]
  activity, negative = inhibition: 19.5%
[1]; [3]
  activity, negative = inhibition: 3.1%
3D7
  Potency: inactive
7G8
  Potency: inactive
AA1029
  Potency: inactive
AS120
  Potency: inactive
ATS189
  Potency: inactive
ATS95
  Potency: inactive
C2A
  Potency: inactive
CP185
  Potency: inactive
CP191
  Potency: inactive
CP192
  Potency: inactive
CP194
  Potency: inactive
CP201
  Potency: inactive
CP203
  Potency: inactive
CP211
  Potency: inactive
CP215
  Potency: inactive
CP217
  Potency: inactive
CP237
  Potency: inactive
CP238
  Potency: inactive

## Nc1ccc(S(=O)(=O)NCc2ccccc2)cc1
[1]; [2]
  activity, negative = inhibition: 4.25%
[1]; [3]
  activity, negative = inhibition: 6.29%
3D7
  Potency: inactive
7G8
  Potency: inactive
AA1029
  Potency: inactive
AS120
  Potency: inactive
ATS189
  Potency: inactive
ATS95
  Potency: inactive
C2A
  Potency: inactive
CP185
  Potency: inactive
CP191
  Potency: inactive
CP192
  Potency: inactive
CP194
  Potency: inactive
CP201
  Potency: inactive
CP203
  Potency: inactive
CP211
  Potency: inactive
CP215
  Potency: inactive
CP217
  Potency: inactive
CP237
  Potency: inactive
CP238
  Potency: inactive

## FC1(F)C(F)(F)C(F)(F)C2(F)C(F)(F)C(F)(F)C(F)(F)C(F)(F)C2(F)C1(F)F (stereo not given)
[1]; [2]
  activity, negative = inhibition: 5.48%
[1]; [3]
  activity, negative = inhibition: 12.9%
3D7
  Potency: inactive
7G8
  Potency: inactive
AA1029
  Potency: inactive
AS120
  Potency: inactive
ATS189
  Potency: inactive
ATS95
  Potency: inactive
C2A
  Potency: inactive
CP185
  Potency: inactive
CP191
  Potency: inactive
CP192
  Potency: inactive
CP194
  Potency: inactive
CP201
  Potency: inactive
CP203
  Potency: inactive
CP211
  Potency: inactive
CP215
  Potency: inactive
CP217
  Potency: inactive
CP237
  Potency: inactive
CP238
  Potency: inactive

## CCOC(=O)c1ccc(N)cc1
[1]; [4]
  activity, negative = inhibition: 6.05%
[1]; [5]
  activity, negative = inhibition: 7.01%
3D7
  Potency: inactive
7G8
  Potency: inactive
AA1029
  Potency: inactive
AS120
  Potency: inactive
ATS189
  Potency: inactive
ATS95
  Potency: inactive
C2A
  Potency: inactive
CP185
  Potency: inactive
CP191
  Potency: inactive
CP192
  Potency: inactive
CP194
  Potency: inactive
CP201
  Potency: inactive
CP203
  Potency: inactive
CP211
  Potency: inactive
CP215
  Potency: inactive
CP217
  Potency: inactive
CP237
  Potency: inactive
CP238
  Potency: inactive

## O=C(O)CCC(=O)Nc1ccc(S(=O)(=O)Nc2nccs2)cc1
[1]; [4]
  activity, negative = inhibition: 14.2%
[1]; [5]
  activity, negative = inhibition: 11.7%
3D7
  Potency: inactive
7G8
  Potency: inactive
AA1029
  Potency: inactive
AS120
  Potency: inactive
ATS189
  Potency: inactive
ATS95
  Potency: inactive
C2A
  Potency: inactive
CP185
  Potency: inactive
CP191
  Potency: inactive
CP192
  Potency: inactive
CP194
  Potency: inactive
CP201
  Potency: inactive
CP203
  Potency: inactive
CP211
  Potency: inactive
CP215
  Potency: inactive
CP217
  Potency: inactive
CP237
  Potency: inactive
CP238
  Potency: inactive

## CCN1/C(=C/C=C/c2sc3ccccc3[n+]2CC)Sc2ccccc21
[1]; parasite line A
  Potency: 89.1 nM (active)
[1]; parasite line B
  Potency: 178 nM (active)
3D7
  Potency: 141 nM (active)
7G8
  Potency: 79.4 nM (active)
AA1029
  Potency: 178 nM (active)
AS120
  Potency: 199 nM (active)
ATS189
  Potency: 158 nM (active)
ATS95
  Potency: 178 nM (active)
C2A
  Potency: 126 nM (active)
CP185
  Potency: 112 nM (active)
CP191
  Potency: 100 nM (active)
CP192
  Potency: 379 nM (active)
CP194
  Potency: 478 nM (active)
CP201
  Potency: 849 nM (active)
CP203
  Potency: 675 nM (active)
CP211
  Potency: 379 nM (active)
CP215
  Potency: 675 nM (active)
CP217
  Potency: 178 nM (active)
CP237
  Potency: 158 nM (active)
CP238
  Potency: 126 nM (active)
